# Experimental data as given in PubChem BioAssay AID588590 (National Center for Advancing Translational Sciences (NCATS), 2011).
# Out of some 390,000 compounds screened, about 4,000 (1%) were called active. Roughly 7% stayed inconclusive and do not appear here. Many of the other results were omitted from the sample, so actives are more common in it than they were. Values without a mark were called inactive. Calls come from the whole dose curve; as a rule, active = well fitted inhibition curve with a large enough effect; inconclusive = small, poorly fitted or top-dose-only effect, or another doubt; inactive = no such curve, though single readings can be large or run the other way.
# Target: DNA polymerase iota (Homo sapiens) (UniProt Q9UNA4)
# Sequence (Q9UNA4 whole entry, looked up): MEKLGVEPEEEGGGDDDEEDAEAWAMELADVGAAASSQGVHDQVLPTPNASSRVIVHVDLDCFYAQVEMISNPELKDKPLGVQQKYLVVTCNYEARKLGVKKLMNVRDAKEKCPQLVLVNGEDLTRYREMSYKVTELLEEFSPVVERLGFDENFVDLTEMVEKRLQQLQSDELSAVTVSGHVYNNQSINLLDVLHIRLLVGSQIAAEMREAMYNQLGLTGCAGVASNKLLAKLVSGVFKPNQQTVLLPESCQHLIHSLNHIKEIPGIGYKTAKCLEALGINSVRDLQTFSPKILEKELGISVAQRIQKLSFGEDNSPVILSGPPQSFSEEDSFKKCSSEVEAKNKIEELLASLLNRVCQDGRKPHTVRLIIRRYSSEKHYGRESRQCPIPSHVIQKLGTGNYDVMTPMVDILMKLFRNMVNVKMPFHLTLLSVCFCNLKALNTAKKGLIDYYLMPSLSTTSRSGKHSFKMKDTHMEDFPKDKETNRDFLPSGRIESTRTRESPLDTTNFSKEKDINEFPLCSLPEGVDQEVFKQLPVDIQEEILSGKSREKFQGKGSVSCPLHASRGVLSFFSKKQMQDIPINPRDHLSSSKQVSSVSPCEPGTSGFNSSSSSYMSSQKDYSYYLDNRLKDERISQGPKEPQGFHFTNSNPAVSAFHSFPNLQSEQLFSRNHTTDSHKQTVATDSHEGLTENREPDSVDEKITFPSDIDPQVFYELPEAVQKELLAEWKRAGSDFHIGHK
# Test: qHTS for Inhibitors of Polymerase Iota
# Conditions: Pol iota fluorescent replication assay, 10 min; series mostly up to 115 µM; activity, negative = inhibition: at the top concentration
# Procedure, shortened: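 Fluorescent replication assay read twice, at 0 min and 10 min after adding 50 nM (final) substrate. Enzyme (10 nM) and compounds were first incubated 15 min at room temperature; enzyme-free buffer wells were negative controls.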
# Potency is the fitted concentration of half-maximal effect.
Structure (SMILES),"activity, negative = inhibition [%]",Potency
O=c1[nH]c(CN2CCN(S(=O)(=O)c3ccc4c(c3)OCCO4)CC2)nc2sc3c(c12)CCCC3,3.88,–
Cc1ccc(C)c(N2CCN(C(=O)Cn3nc(C)c4sc5ccccc5c4c3=O)CC2)c1,13.8,–
CCOc1ccc(-c2nonc2NC(=O)c2oc3ccc(CC)cc3c2C)cc1,-15,–
CCOc1ccccc1NC(=O)CCc1nnc2ccc(NCc3ccco3)nn12,–,50.1 µM (active)
C=CCNC(=O)CSc1nc2scc(-c3ccco3)c2c(=O)n1CC=C,–,44.7 µM (active)
CN1CCN(C(=O)Cn2c(C(F)(F)F)nc3ccccc32)CC1,68.1,–
C=CCn1c(SCC(=O)NCC2CCCO2)nc2sc(C)c(C)c2c1=O (centres undefined),22.8,–
O=C(Cn1ncn2nc(-c3cccs3)cc2c1=O)NCc1cccc(Br)c1,8.76,–
COc1ccc(/C=C/c2ccnc3ccccc23)cc1OC,3.3,–
CC(=O)Nc1c2c(nn1-c1cccc(C)c1)CSC2,–,50.1 µM (active)
C(=Nc1ccc(/C=C/c2ccnc3ccccc23)cc1)Nc1ccc(/C=C/c2ccnc3ccccc23)cc1,3.51,–
Cc1cccn2c(=O)c3cc(C(=O)NC(C)c4ccccc4)c(=N)n(CCCO)c3nc12 (centres undefined),5.28,–
Cc1ccc(Cc2c(C)nc3nc(SCC(=O)NCCN4CCOCC4)nn3c2C)cc1,6.43,–
Cc1ccccc1N/N=C/c1ccc(N2CCOCC2)cc1,-12.5,–
CC(C)(C)OC(=O)N(Cc1ccco1)S(=O)(=O)c1ccccc1Br,4.06,–
Cc1nn(-c2nc(-c3ccccc3)cc(C(F)(F)F)n2)c(C)c1Cl,3.75,–
COc1ccc(CN(C)C(=O)c2cc(-c3ccc(C)cc3C)nc3ccccc23)c(OC)c1OC,33.1,–
O=C(Nc1ccc(S(=O)(=O)N2CCC(c3nc4ccccc4s3)CC2)cc1)c1ccccc1F,19.1,–
COc1cccc(CNC(=O)CN2C(=O)CCc3cc(S(=O)(=O)N4CCOCC4)ccc32)c1,2.67,–
Cc1ccc(-c2ccnc3[nH]n(-c4ccccc4)c(=O)c23)cc1,4.79,–
CCOc1ccccc1C(=O)NCc1ccc2c(c1)CCN2C(=O)c1ccc(F)cc1,38.3,–
Cn1c(=O)c2c(-c3ccccc3Br)n(Cc3ccccc3)cc2n(C)c1=O,4.59,–
O=C(NCCc1ccc(Cl)cc1)c1ccc2c(c1)N(Cc1ccc(F)cc1)C(=O)CS2,-20.5,–
Fc1ccc(Nc2nc(SCc3ccccc3Cl)nc3ccccc23)cc1,–,79.4 µM (active)
C=CCC1=C/C(=C\c2c(N)n3nc(CC(=O)N4CCOCC4)sc3nc2=O)C=C(OC)C1=O,–,22.4 µM (active)

Structure (SMILES),"activity, negative = inhibition [%]",Potency
N#Cc1ccsc1NC(=O)CN1CCN(S(=O)(=O)c2cc(Cl)ccc2Cl)CC1,-9.21,–
COC1=C/C(=C/c2c(N)n3nc(CC(=O)N4CCOCC4)sc3nc2=O)C=CC1=O,–,22.4 µM (active)
CCc1ccc(NC(=O)CN2C(=O)C(c3ccccc3)=NC23CCCCCC3)cc1,-2.09,–
COc1cc(/C=C/C(=O)OCC(=O)NC2CC2)cc(OC)c1OC,-18,–
O=[N+]([O-])c1cc(-c2nc(-c3ccccc3)no2)ccc1NCc1ccco1,-8.87,–
CCOc1ccc(N(CC)S(=O)(=O)N2CCCC(C(=O)NCc3ccc(Cl)cc3)C2)cc1 (centres undefined),4.52,–
O=C(O)c1ccc(NN=CC2=C(N3CCOCC3)/C(=C/c3ccccc3)CC2)cc1,–,20 µM (active)
COc1ccccc1/C=C/C(=O)OCC(=O)NC1CCCCCC1,36.9,–
O=C(CCc1n[nH]c(=O)[nH]c1=O)N/N=C/c1ccc(Br)o1,5.97,–
Cc1ccc(/C=N/NC(=O)Cn2nc(C)c(Br)c2C)o1,-3.61,–
CCc1nnc(NC(=O)Cc2cccs2)s1,–,11.2 µM (active)
CCCCNC(=O)c1c[nH]c2ccc(S(=O)(=O)Nc3ccc(OCC)cc3)cc2c1=O,-18.8,–
COC(=O)c1cc2occc2n1Cc1nc(-c2ccc(C)cc2)oc1C,-13.4,–
CC(=O)Nc1ccc(NC(=O)C2CCCN2S(=O)(=O)c2cccc(C(F)(F)F)c2)cc1 (centres undefined),22.6,–
CN(C)c1ccc(/C=c2\[nH]c(=O)/c(=C/c3ccc(N(C)C)cc3)[nH]c2=O)cc1,13.7,–
CN(C(=O)CSc1nnc(NC(=O)Nc2ccccc2)s1)c1ccccc1,8.04,–
Cc1ccc(CSc2nc3ccsc3c(=O)n2CCC(C)C)cc1,10.2,–
Cc1ccc(NC(=O)CN2c3ccccc3S(=O)(=O)c3ccccc32)cc1F,0.0463,–
O=C(C[n+]1ccncc1)c1ccc2c(c1)CCCC2,6.27,–
Cc1noc2ncnc(NCc3ccccc3Cl)c12,-9.96,–
Cc1ccc(NC(=O)Cn2c(=O)n(-c3ccccc3)c(=O)c3c4c(sc32)CCCC4)cc1,1.6,–
CCOCCCn1c(SCC(=O)Nc2ccc(CC)cc2)nc2ccccc2c1=O,2.09,–
O=C(c1cc2ccccc2s1)N1CCN(c2ccccn2)CC1,29.9,–
O=C1NN(c2ccccc2)C(=O)/C1=C/c1ccc(-c2cccc(C(=O)O)c2)o1,–,8.91 µM (active)
